From PubChem
Shown are actives, neighbours in structure and some others; about 3.8% of the full set was active somewhere.
S2 tox: Viability Counterscreen for Primary qHTS for Inhibitors of ATXN expression | S2 cells (HEK-293 line with an ATXN2-luciferase reporter) viability, CellTiter-Fluor protease fluorescence, 24 h | Potency, µM (titrated, usually from 56.7 µM), hits mostly cytotoxic | 0.49% of 400,000 active; further: nearly all actives have a fitted effect of over 40% in size
A549 viability: Nrf2 qHTS screen for inhibitors: counterscreen for cytotoxicity; A549 ARE-Fluc cells, CellTiter-Fluor viability, 18-24 h; Potency, µM (top dose mostly 46 µM), for inactives: at the highest dose activity change, negative = cytotoxicity, actives largely listed as inhibitors; 0.16% of 390,000 active; further: on the % scale 0 is the no-effect control and ±100 the full control effect
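Cytotoxicity counterscreen: CellTiter-Fluor fluorescence was measured in A549 ARE_Fluc cells after 18-24 h of compound exposure in a concentration series. The subsequent BugLite luminescent read reports ARE-luciferase activity.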
HepG2 tox: qHTS for Inhibitors of TGF-b: Cytotox Counterscreen | AID 588856, 2011 | 0.76% of 410,000 active | Potency, µM (highest dose often 46.1 µM), inactives show at the highest dose activity change, negative = cytotoxicity, hits mostly cytotoxic | HepG2 CAGA-GFP viability, ATP luminescence, 18 h
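CellTiter-Glo luminescence gave cytotoxicity after 18 hours at 37 degrees C. The cells were HepG2 CAGA-GFP in 1% FBS DMEM, stimulated with 500 pg/mL TGF-beta after compound addition. %Activity was normalised to no-cell wells (complete cell-killing) and DMSO (no toxicity), and curves were fitted and classified.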
TGFb inhibitor: qHTS for Inhibitors of TGF-b; AID 588855, 2011; 1.2% of 410,000 active; HepG2 CAGA-GFP TGF-b/SMAD3 reporter, GFP fluorescence, 18 h; TGF-beta stimulated, 500 pg/mL final; Potency, µM (titrated, usually from 46.1 µM), for the others: top-dose activity, negative = inhibition, hits mostly inhibitors; further: on the % scale 0 is the no-effect control and ±100 the full control effect; nearly all actives have a fitted effect of over 65% in size
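Using HEPG2 CAGA-GFP reporter cells at 1000 cells/well, we pinned test compounds, stimulated with recombinant TGF-beta (500 pg/mL final) and measured total well GFP after 18 h.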
Nrf2 inh: Nrf2 qHTS screen for inhibitors; 2.1% of 360,000 active; A549 ARE-Fluc reporter, luciferase luminescence, 18-24 h; Potency, µM (series often up to 46 µM), for inactives: top-dose activity change, negative = inhibition, hits mostly inhibitors; further: on the % scale 0 is the no-effect control and ±100 the full control effect; nearly all actives have a fitted effect of over 60% in size
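Concentration-response testing used A549 ARE_Fluc cells at 5000 cells/well. Following an 18-24 h compound incubation, viability was read by fluorescence (Ex 405/Em 525) and luciferase output by luminescence.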
ATXN2 expr inh: Primary qHTS for Inhibitors of ATXN expression; Potency, µM (titrated, usually from 57 µM), without a hit: top-dose activity change, negative = inhibition, actives largely listed as inhibitors; 0.72% of 360,000 active; HEK-293 ATXN2-luciferase reporter, luminescence, 24 h; further: on the % scale 0 is the no-effect control and ±100 the full control effect; nearly all actives have a fitted effect of over 55% in size
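qHTS (up to 57 uM final) was run with 24 h compound exposure of reporter cells at 37 °C. Each well was multiplexed: SteadyGlo luminescence measured ATXN2-luciferase expression after a fluorogenic Gly-Phe-AFC viability readout (25 uM final).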
* = called active by the depositor; i = inactive; ? = inconclusive; · = no result shown. The call rests on the fitted dose curve; in most records, active means well fitted curve in the direction sought with a large enough effect; inconclusive means small, poorly fitted or top-dose-only effect, or another doubt; inactive means no such curve, though single readings can be large; an effect the other way counts as inactive or inconclusive. Potency means the concentration at half of the fitted maximal effect.

SMILES	S2 tox	A549 viability	HepG2 tox	TGFb inhibitor	Nrf2 inh	ATXN2 expr inh
Cc1ccc(N(C(=O)CNC(=O)c2ccco2)C(C(=O)NC2CCCCC2)c2ccncc2)cc1F (stereo unspecified)	i	-10.3%	-0.5%	?	13.3%	-7.1%
Cc1ccc(C(=O)N/N=C/c2cc(Br)ccc2O)cn1	?	-1.5%	-33.9%	?	-18.2%	2µM*
Cc1ccc(C(=O)N2CCN(c3ncnc4c(C)csc34)CC2)cc1	i	-5.1%	-39.7%	0.0%	?	?
O=C(CCC(=O)N1CC2CCCN2c2ccccc21)NCc1ccc(Cl)cc1 (stereo unspecified)	i	5.0%	-7.1%	-4.4%	·	16.7%
CCN(CC)S(=O)(=O)c1ccc(N/N=C(\C)c2ccc(OC)cc2O)nc1	i	-13.1%	-63.1%	8.91µM*	?	·
CCCCn1nnnc1C(c1cc2ccccc2o1)N(CCN(C)C)Cc1ccccc1 (stereo unspecified)	·	·	·	·	·	31.6µM*
CCc1cccc2sc(N3CCN(C(=O)C4CC4)CC3)nc12	·	0.9%	-37.2%	-29.5%	·	·
O=C(Cn1c(=O)n(Cc2ccc(F)cc2)c(=O)c2sc3ccccc3c21)NCc1ccccc1Cl	i	0.0%	11.5%	5.2%	3.8%	4.1%
COc1ccc(NC(=O)C2=CC(c3cccs3)=NS(=O)(=O)N2C)cc1	?	-10.4%	-17.1%	8.8%	?	-24.3%
COc1ccccc1NS(=O)(=O)c1cccc(NC(=O)Nc2cccc(Cl)c2)c1	·	?	14.1µM*	?	?	0.0%
Cc1ccc(S(=O)(=O)C=CS(=O)(=O)c2ccc(C)cc2)cc1	?	·	-111.7%	?	·	·
CC(C)NC(=S)n1cc(C(=O)c2cc(Cl)cc(Cl)c2O)cn1	i	1.8%	-5.1%	-8.9%	23.1%	-17.3%
c1ccc(-c2nnc(N3CCN(c4ccccn4)CC3)c3ccccc23)cc1	i	?	-20.0%	0.0%	18.4µM*	-25.5%
CC1CCCN(C(=O)C(Cc2ccccc2)n2cccc2)C1 (stereo unspecified)	i	-12.3%	-21.4%	-9.0%	?	-5.5%
CCCCN(C)CC(O)Cn1cc(/C=C/C(=O)c2ccc(Br)cc2)c2ccccc21 (stereo unspecified)	·	-18.2%	-96.7%	?	?	-8.9%
CCC(=O)Nc1nc(C)c(-c2csc(Nc3ccc(C(=O)O)cc3)n2)s1	i	-0.8%	-20.2%	11.6%	16.5%	5.9%
Cc1ccc(-c2nc3ccccc3n3nnnc23)cc1	i	6.9%	5.3%	-5.8%	?	31.3%
CC(=O)Nc1cccc(S(=O)(=O)N2CCCN(S(=O)(=O)c3ccc4c(c3)OCCO4)CC2)c1	·	-11.7%	·	·	14.6µM*	·
O=C(CSc1nnc(-c2ccccc2)n1Cc1ccco1)Nc1ccc(S(=O)(=O)N2CCCC2)cc1	i	-25.5%	-22.9%	-25.7%	16.4µM*	-17.8%
CN1N=C(N)c2cn([C@@H]3O[C@H](COP(=O)(O)O)[C@@H](O)[C@@H]3O)c3ncnc1c23	·	·	·	·	·	71.5%
CCCCC[C@@H](C)N1C[C@H](COCc2ccccc2)Oc2cc(N3CC[C@@H](N(C)C)C3)ccc2S1(=O)=O	25.1µM*	·	·	·	·	?
COc1ccc(C(=O)NC(=S)Nc2cccc(S(=O)(=O)N3CCOCC3)c2)cc1	i	2.1%	-24.3%	0.0%	7.1%	-28.0%
COc1ccc(-n2c(Cc3ccccc3)nnc2SCc2nc(-c3ccccc3C)no2)cc1	?	?	-25.1%	?	?	?
